For 15 molecules, z-score results are on record in PubChem BioAssay.

Calls of active or inactive are those of the source.

Assay [1] in a line: compound effects on lung adenocarcinoma cell viability – A549, calcein-AM fluorescence, 48 h, basal, profiling panel (AID 1162). The settings on record: higher = more signal.
Assay [2] is described as follows: compound effects on differentiated 3T3-L1 adipocyte viability – cell-based, 3T3-L1 adipocytes, calcein-AM fluorescence, 48 h, basal, profiling panel (AID 1163). The settings on record: 3T3-L1 adipocytes viability, higher = more signal.
Assay [3] can be described thus: compound effects on hepatocellular carcinoma cell viability – HepG2, calcein-AM fluorescence, 48 h, basal, profiling panel (AID 1164). The following applies: higher = more signal.
Assay [4] can be described thus: compound effects on multiple myeloma cell viability – MM1S, calcein-AM fluorescence, 48 h, basal, profiling panel (AID 1165).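 Note: viability of MM1S multiple myeloma cells under basal unstimulated conditions.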 The following applies: higher = more signal.
Assay [5] can be described thus: calcein-AM signal in unstimulated myeloma cells – cell-based, calcein-AM fluorescence, 48 h, PK04 Diversity Set, profiling panel (AID 1166).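 Note: cells grown under basal conditions without added stimulus.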 The settings on record: RPMI8226 myeloma viability, higher = more signal.
Assay [6] is described as follows: JC-1 mitochondrial signal, unstimulated HepG2 cells – cell-based, JC-1 fluorescence, 24 h, 100 nL compound, profiling panel (AID 1167). The following applies: HepG2 mitochondrial potential, higher = more signal.
Assay [7] can be described thus: JC-1 mitochondrial signal, unstimulated adipocytes – cell-based, JC-1 fluorescence, 3T3-L1 adipocytes, 24 h, 100 nL compound, profiling panel (AID 1168). The settings on record: JC-1 mitochondrial fluorescence, higher = more signal, called active from +8 up or from −8 down.
A short description of assay [8]: JC-1 mitochondrial signal, unstimulated myeloma cells – cell-based, JC-1 fluorescence, RPMI8226, 24 h, 100 nL compound, profiling panel (AID 1169). The settings on record: JC-1 mitochondrial potential fluorescence, higher = more signal.
Assay [9] in a line: JC-1 mitochondrial signal, unstimulated MM1S myeloma – cell-based, JC-1 fluorescence, 24 h, 100 nL compound, profiling panel (AID 1170). The following applies: MM1S mitochondrial potential, higher = more signal.
The nature of assay [10]: resazurin metabolic signal in A549 cells – cell-based, resazurin fluorescence, 24 h, PK04 Diversity Set, profiling panel (AID 1171). The following applies: A549 viability, higher = more signal, called active from +8 up or from −8 down.
Note: test concentration not given here.

Take `CCCC[C@@H]1C[C@H]1[C@@H](NS(=O)(=O)c1cccc2cccnc12)c1ccc(-c2ccccc2)cc1`: the z-score in assay [1] was -1.11; in assay [2], -1.08; in [3], -0.0369; in [4] it was 0.252; in assay [5], 0.0748; in assay [6], -1.13. Moreover, the z-score in assay [7] was -0.43 (inactive); in assay [8], -0.214; in [9], -1.49; in [10] it was 0.239 (inactive).
Turning to `C[C@@H](c1ccccc1)N1C(=O)[C@H]2[C@H]3[C@H](O)C=CC(=O)[C@@H]3CC[C@H]2C1=O`, the z-score in assay [1] was -0.0257; in [2], 0.0344; in assay [3] it was 0.628; in assay [4] it was -0.438; in [5] it was -0.136; in [6], 0.457. The z-score was 0.715 (inactive) in assay [7], 0.04 in assay [8], 0.711 in [9] and 0.165 (inactive) in assay [10].
Consider `Cc1cc(C)c(-c2cc([C@H](C)ON=C3[C@H]4CCn5c(=O)n(-c6ccccc6)c(=O)n5[C@H]4[C@H](O)[C@@H]4O[C@H]34)on2)c(C)c1`, for which the z-score was -0.605 in assay [1]; -0.91 in assay [2]; -0.887 in assay [3]; -2.95 in assay [4]; -3.87 in [5]; 0.668 in assay [6]. In addition, the z-score is -0.803 (inactive) in assay [7], -1.24 in assay [8], -2.39 in assay [9] and -0.776 (inactive) in [10].
Turning to `COC(=O)[C@@H]1CC[C@H](C)[C@@H](c2ccc(C)cc2)N1C(=O)c1ccc(C=NOC[C@@H](O)COCc2ccco2)cc1`, the z-score in assay [1] is -0.181; in assay [2], 0.346; in assay [3] it was -0.807; in assay [4] it was -1.32; in [5], -1.46; in assay [6], -2.38. The z-score in assay [7] was -0.747 (inactive); in assay [8], 0.304; in assay [9], -0.352; in assay [10] it was -0.45 (inactive).
Consider `CC(C)=CCCC(C)=CCON=C1[C@H]2CCn3c(=O)n(Cc4cc5c(cc4Cl)OCO5)c(=O)n3[C@H]2[C@H](O)[C@@H]2O[C@H]12`, for which the z-score was -0.305 in assay [1]; 0.123 in assay [2]; 0.42 in [3]; -0.918 in assay [4]; -0.497 in assay [5]; -0.298 in assay [6]. Further, the z-score is -0.992 (inactive) in [7], -0.702 in assay [8], 1.17 in [9] and -0.386 (inactive) in assay [10].
In the case of `CCOC(=O)[C@H](CC(C)C)NC(=O)CCC1CC(OC(=O)NCCc2ccc(F)cc2)CC2(CCCC(COC(=O)NCc3ccccc3)O2)O1` (stereo not given in full), the z-score in [1] was -0.138; in assay [2], 0.0596; in [3], -3.35; in [4], -3.45; in [5], -3.81; in [6] it was -2.07. Also, the z-score in assay [7] was 0.154 (inactive); in assay [8] it was -0.165; in [9], -1.45; in assay [10] it was 0.29 (inactive).
As to `COCCOC(=O)N1C(=O)[C@@]2(c3cc(C#CCNC(N)=O)ccc31)[C@H](c1ccccc1OCCO)N1[C@H](c3ccccc3)[C@H](c3ccccc3)OC(=O)[C@H]1[C@@H]2C(=O)N1CCN(c2ncccn2)CC1`, the z-score is 0.0249 in assay [1]; 0.457 in assay [2]; 1.37 in [3]; 0.541 in [4]; 1.12 in assay [5]; -1.76 in [6]. The z-score is 0.856 (inactive) in [7], -0.847 in [8], -0.859 in assay [9] and -1.27 (inactive) in assay [10].
Turning to `O=C1[C@H]2[C@H]3[C@H](O)[C@H](O)CC(=NO[C@@H]4O[C@H](CO)[C@@H](O)[C@H](O)[C@H]4O)[C@H]3CC[C@H]2C(=O)N1Cc1ccccc1`, the z-score was -0.0916 in assay [1]; -0.0474 in assay [2]; -0.571 in assay [3]; 0.713 in assay [4]; -0.716 in assay [5]; 0.616 in assay [6]. The z-score in assay [7] is -0.0221 (inactive); in assay [8] it was 0.42; in assay [9], -0.755; in assay [10], 0.623 (inactive).
In the case of `O=C1[C@H]2[C@H]3[C@H](O)[C@H](O)CC(=NOC[C@@H](O)COCc4ccco4)[C@H]3CC[C@H]2C(=O)N1C1CCCCC1`, the z-score in [1] was -1.03; in [2] it was 0.979; in assay [3], 0.187; in assay [4], 0.29; in assay [5], -1.01; in [6], -0.322. For the same molecule, the z-score in assay [7] is -0.236 (inactive); in [8], -1.02; in assay [9] it was -0.611; in assay [10], -0.381 (inactive).
Take `C=C(/C(=C/C[C@@H](OC(=O)c1ccncc1)c1ccc(OCCO)cc1)c1cnc2ccccc2c1)C(C)C`: the z-score in assay [1] was 0.476; in assay [2], 0.443; in [3] it was -0.477; in assay [4], -1.78; in [5], 0.448; in assay [6] it was 2.2. Further, the z-score in assay [7] was -0.883 (inactive); in [8], -0.736; in assay [9], -0.48; in assay [10] it was -0.464 (inactive).
For the molecule `C=COC[C@H]1CN2[C@@H](CC[C@@H](C)[C@@H]2c2ccc(Br)cc2)C(=O)O1`, the z-score in assay [1] was 0.197; in assay [2], 0.34; in assay [3], 1.3; in [4], 0.48; in [5], -0.228; in assay [6], 0.244. The z-score is 1.39 (inactive) in [7], -0.56 in [8], 0.252 in assay [9] and -0.0242 (inactive) in [10].
`O=C1[C@H]2[C@H]3[C@H](O)[C@H](O)CC(=NOCc4ccccc4)[C@@H]3CC[C@H]2C(=O)N1C1CCCCC1`: the z-score is -0.128 in [1]; -1.08 in assay [2]; -0.622 in [3]; -0.615 in assay [4]; 0.0958 in assay [5]; -1.19 in assay [6]. Also, the z-score in assay [7] was -0.652 (inactive); in assay [8], 0.886; in assay [9], -0.101; in assay [10], 0.36 (inactive).
`O=C1[C@H]2[C@H]3[C@H](O)[C@H](O)CC(=NO[C@@H]4O[C@H](CO)[C@@H](O)[C@H](O)[C@H]4O)[C@@H]3CC[C@H]2C(=O)N1Cc1ccc2c(c1)OCO2`: the z-score in [1] is -0.575; in assay [2], 1.13; in [3] it was -0.874; in [4] it was -0.778; in assay [5] it was -1.06; in assay [6] it was 0.221. For the same molecule, the z-score in assay [7] was -1.34 (inactive); in assay [8], -0.981; in assay [9], 0.386; in assay [10], 0.159 (inactive).
With `C[C@H](c1ccccc1)N1C(=O)[C@H]2[C@H]3[C@H](O)[C@H](O)CC(=O)[C@@H]3CC[C@H]2C1=O`, the z-score in assay [1] was -0.311; in assay [2] it was -0.0863; in [3] it was -0.254; in assay [4], -0.0752; in assay [5], 0.299; in [6], 0.032. Moreover, the z-score in assay [7] was -0.239 (inactive); in assay [8] it was -0.0521; in [9] it was 0.25; in assay [10], -0.164 (inactive).
In the case of `CC(C)CON=C1C[C@@H](O)[C@@H](O)[C@@H]2[C@@H]3C(=O)N(C[C@@H]4CCCO4)C(=O)[C@@H]3CC[C@H]12`, the z-score is -0.31 in assay [1]; -0.528 in assay [2]; -0.222 in assay [3]; 0.12 in [4]; -0.259 in assay [5]; -0.637 in [6]. The z-score in [7] is -1.27 (inactive); in [8] it was 0.347; in [9], 0.0335; in [10], 0.322 (inactive).
